The values that follow come from PubChem BioAssay (EPA / NIEHS).

Broadly, the AC50 is the concentration giving half of the maximal activity seen.

More than one record can exist for a structure, and the calls need not agree. Calls of active or inactive are those of the source. The calls were made as follows: active = hit-call score of the fitted dose curve at least 0.9, where 1 is the maximum; inactive = score below 0.9.

This experiment in a line: CCTE_Harrill_HTTr_Apoptosis_MCF7: CCTE's 6-hour Apoptosis Assessment for the High-Throughput Transcriptomics (HTTr) Platform, in MCF-7 cells cultured in DMEM + 10% fetal bovine serum, Harrill Lab (AID 2284011). From the text: This is a cell-based assay that evaluates apoptosis using high content imaging to evaluate activation of caspase-3/7 using the CellEvent Caspase 3/7 Green detection reagent in 384-well format.One of seven assay components measured from the CCTE_Harrill_HTTr_Apoptosis assay. This was part of a full screening experiment. This is a cell-based assay that evaluates apoptosis in MCF-7 cells cultured in DMEM + 10% fetal bovine serum. High content imaging is used to evaluate activation of caspase-3/7 using the CellEvent Caspase 3/7 Green detection reagent. Measurements are taken at 6 hours after chemical dosing in 384-well format.The assay component endpoint CCTE_Harrill_HTTr_Apoptosis_MCF7 was analyzed with bidirectional fitting relation to DMSO as the negative control and baseline of activity. Using a type of viability reporter, gain-of-signal activity can be used to evaluate activation of caspase-3/7 using the CellEvent Caspase 3/7 Green detection reagent to understand changes in apoptosis. To generalize the intended target to other relatable targets, this assay endpoint is annotated to cell cycle, where the subfamily is apoptosis.
Chemicals were tested in MCF7 cells in an eight point dilution series with a six hour exposure duration.
Turning to `CN(C)CCOCCN(C)C`, the result was inactive.

On to `c1ccc2c(c1)c1cccc3ccc4cccc2c4c31`, for which the outcome was inactive.

`c1ccc2[nH]ccc2c1`: the result was inactive and the AC50 was 55.3 µM (active).

For `Cc1ccc(C=O)cc1`, the result was inactive.

Turning to `CN1Cc2c(N)cccc2C(c2ccccc2)C1` (stereo not given), the result was inactive.

Regarding `CC(C)=CCCC(C)=CCCC(C)=CCO`, the outcome was inactive.

As for `CC(=O)/C=C/C1=C(C)CCCC1(C)C`, the outcome was inactive.

As for `O=C1C(c2[nH]c3ccc(S(=O)(=O)O)cc3c2O)=Nc2ccc(S(=O)(=O)O)cc21`, the outcome was inactive.

For the compound `Cc1cc(C2(c3cc(C)c(O)cc3C)OS(=O)(=O)c3ccccc32)c(C)cc1O`, the outcome was inactive.

As for `C=O`, the result was inactive.

`COc1cc(C=O)ccc1OC(=O)C(C)C`: the outcome was inactive.

Turning to `CC1(C)CCC(C)(C)c2cc(C(=O)Nc3ccc(C(=O)O)cc3)ccc21`, the result was inactive.

As to `O=c1cc(-c2ccccc2)oc2cc(O)cc(O)c12`, the outcome was inactive.

`BrC1CCC(Br)C(Br)CCC(Br)C(Br)CCC1Br` (stereo not given): the result was inactive.

With `CCCCNC(=O)NS(=O)(=O)c1ccc(C)cc1`, the outcome was inactive.

Take `N#Cc1ccccc1`: the result was inactive.

Turning to `O=P(c1ccccc1)(c1ccccc1)c1ccccc1`, the outcome was inactive.

`CCC(C)CCCC(C)(C)O` (stereo not given): the outcome was inactive.

`Cc1ccc(C(=O)c2cc(O)c(O)c([N+](=O)[O-])c2)cc1`: the outcome was inactive.

As for `CC(=O)[C@H]1CC[C@H]2[C@@H]3CC=C4C[C@@H](O)CC[C@]4(C)[C@H]3CC[C@]12C`, the outcome was inactive.

In the case of `CCCCCCCCCCCCOCCO`, the outcome was inactive.

Take `O=C[C@H](O)[C@H](O)[C@H](O)CO`: the result was inactive.

Turning to `Cc1cccc(Nc2ccccc2C(=O)O)c1C`, the result was inactive.

Regarding `Nc1ccc(S(N)(=O)=O)cc1`, the result was inactive.

Regarding `CN(C)C(=N)N=C(N)N`, the outcome was inactive.

Consider `NC(N)=NC(=O)c1nc(Cl)c(N)nc1N`, for which the result was inactive.

For `CCC(=O)OCc1ccccc1`, the outcome was inactive.

For the compound `CC(C)C[C@H]1C(=O)N2CCC[C@H]2[C@]2(O)O[C@](NC(=O)[C@@H]3C=C4c5cccc6[nH]c(Br)c(c56)C[C@H]4N(C)C3)(C(C)C)C(=O)N12`, the outcome was inactive.

On to `CCCCO`, for which the outcome was inactive.

In the case of `CCCCCCCCC`, the outcome was inactive.

On to `O=C(O)c1ccc([N+](=O)[O-])cc1`, for which the outcome was inactive.

For the compound `N#Cc1ccc(CC(=NNC(=O)Nc2ccc(OC(F)(F)F)cc2)c2cccc(C(F)(F)F)c2)cc1`, the outcome was inactive.

Turning to `CCN(CC)CCOC(=O)c1ccc(N)cc1`, the result was inactive.

In the case of `C=CCOc1nc(OCC=C)nc(OCC=C)n1`, the outcome was inactive.

In the case of `Cc1ccc(C=O)s1`, the outcome was inactive.

As to `CC1(C)[C@@H]2CC[C@@]1(C)[C@H](O)C2`, the result was inactive.

Regarding `C[C@]12CC[C@H]3[C@@H](CCC4=CC(=O)CC[C@@]43C)[C@@H]1CC[C@@H]2C(=O)CO`, the result was inactive.

For `S=C(S)NCCNC(=S)S`, the outcome was inactive.

With `O=C(O)c1ccc(C(=O)O)cc1`, the outcome was inactive.
